Among the data in PubChem BioAssay are composite z-score, composite Z-score and z-score values, retold here.

The target of test [1] is Albumin (Bos taurus) (UniProt P02769). The test can be described thus: compounds binding labelled BSA control protein – biochemical, small-molecule microarray, Alexa647 label, 635/667 nm fluorescence, artefact control for SMM control protein annotation, profiling panel (AID 1118).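 Also: score merges 667 nm emission intensity and signal-to-noise per printed compound spot.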 Particulars: BSA-A647 binding, fluorescence 635 nm, higher = more signal.
Chain of Albumin (Bos taurus) (P02769 whole entry, looked up): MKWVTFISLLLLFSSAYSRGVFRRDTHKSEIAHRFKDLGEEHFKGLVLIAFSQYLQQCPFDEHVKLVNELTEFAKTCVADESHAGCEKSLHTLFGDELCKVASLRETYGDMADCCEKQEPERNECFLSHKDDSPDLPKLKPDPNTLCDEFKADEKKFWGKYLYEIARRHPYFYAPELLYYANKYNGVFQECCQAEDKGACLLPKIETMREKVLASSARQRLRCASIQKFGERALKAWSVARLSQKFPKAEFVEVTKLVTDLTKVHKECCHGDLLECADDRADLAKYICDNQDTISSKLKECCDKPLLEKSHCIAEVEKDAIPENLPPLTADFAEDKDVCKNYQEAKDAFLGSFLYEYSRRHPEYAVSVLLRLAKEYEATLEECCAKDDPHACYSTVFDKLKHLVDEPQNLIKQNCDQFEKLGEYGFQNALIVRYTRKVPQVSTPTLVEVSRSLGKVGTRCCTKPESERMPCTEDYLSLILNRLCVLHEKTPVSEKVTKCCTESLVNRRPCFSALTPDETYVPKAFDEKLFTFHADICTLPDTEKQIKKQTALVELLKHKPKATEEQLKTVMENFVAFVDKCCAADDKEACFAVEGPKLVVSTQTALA
Test [2] is described as follows: probe aXIP binding to arrayed compounds – biochemical, NeuroSMM set, 635/667 nm fluorescence, primary screen (AID 1119).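 Also: probe is the protein aXip251-270 applied at 1 µg/mL to compound-printed slides; binding of probe to printed compounds measured as 667 nm fluorescence plus signal to noise.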 The conditions noted are these: small-molecule microarray, higher = more signal, called active from +8 up or from −8 down.
Test [3] is described as follows: probe aNOTCH3 binding on compound microarray – biochemical, small-molecule microarray, 635/667 nm fluorescence, primary screen (AID 1120).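 Also: probe is a biotin-tagged antibody raised against NOTCH3 rather than NOTCH3 protein; score merges spot fluorescence near 667 nm with spot signal to noise.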 Particulars: higher = more signal.
Test [4] can be described thus: probe aNOTCH2 binding on compound microarray – biochemical, small-molecule microarray, 635/667 nm fluorescence, primary screen (AID 1121).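 Also: score merges feature fluorescence read at 667 nm with its signal to noise.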 The conditions noted are these: higher = more signal.
For test [5], the target named is Carbonic anhydrase 2 (Homo sapiens) (UniProt P00918). As to the kind of experiment: compounds binding carbonic anhydrase 2 – biochemical, small-molecule microarray, Alexa647-labelled CAII, profiling panel (AID 1122). The conditions noted are these: CAII-A647 binding fluorescence, higher = more signal.
Test [6] in a line: COS7 lysate on small-molecule microarray, probe aHis, 635 nm (AID 1123).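 Also: z-score combines 667nm fluorescence intensity with signal-to-noise per printed compound spot.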 The conditions noted are these: COS7 cell lysate, fluorescence, higher = more signal.
The nature of test [7]: probe aLAP1 signal on lysate-treated microarray – cell lysate, small-molecule microarray, COS7 lysate, primary screen (AID 1124).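 Also: lysate comes from COS7 cells expressing LAP1 and is applied at 0.3 µg/mL; score merges spot fluorescence near 667 nm with signal-to-noise over triplicate slides.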 The conditions noted are these: probe aLAP1, fluorescence, higher = more signal.
The subject of test [8] is Sam68 (KHDRBS1). As to the kind of experiment: compounds binding KHDRBS1 protein – biochemical, small-molecule microarray, 635 nm fluorescence, primary screen (AID 1125).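 Also: score merges 667 nm channel intensity with signal to noise over triplicate slides.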 The conditions noted are these: higher = more signal.
Test [9] deals with Chordin-like protein 2 (CHRDL2). As to the kind of experiment: compounds binding chordin-like 2 – biochemical, small-molecule microarray, 635 nm fluorescence, primary screen (AID 1126).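 Also: printed compound slides probed with Chrdl2 protein at 4 µg/mL for 1 h at 4 C; score merges 667 nm emission intensity with signal to noise over three replicate slides.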 The conditions noted are these: fluorescence 635 nm, higher = more signal.
For test [10], the target named is Concanavalin-A (Canavalia ensiformis) (UniProt P02866). As to the kind of experiment: compounds binding concanavalin A lectin – biochemical, small-molecule microarray, Alexa647 label, 635 nm, artefact control for SMM control protein annotation, primary screen (AID 1127).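 Also: z combines 667 nm emission intensity with signal-to-noise across three replicate slides.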 The conditions noted are these: ConA-A647 binding fluorescence, higher = more signal.
Chain of Concanavalin-A (Canavalia ensiformis) (P02866 whole entry, looked up): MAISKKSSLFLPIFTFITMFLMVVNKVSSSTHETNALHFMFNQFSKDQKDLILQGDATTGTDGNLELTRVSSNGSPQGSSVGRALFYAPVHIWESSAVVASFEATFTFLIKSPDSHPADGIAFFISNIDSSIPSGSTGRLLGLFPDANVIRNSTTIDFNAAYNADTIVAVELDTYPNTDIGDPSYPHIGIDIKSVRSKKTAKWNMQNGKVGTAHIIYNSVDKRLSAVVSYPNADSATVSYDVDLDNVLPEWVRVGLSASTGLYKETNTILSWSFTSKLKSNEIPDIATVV
Test [11] in a line: compounds binding Alexa647 anti-His antibody – biochemical, small-molecule microarray, 635 nm fluorescence, artefact control for SMM control protein annotation, primary screen (AID 1128).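 Also: score merges feature fluorescence with signal-to-noise for each printed compound spot.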 Particulars: higher = more signal.
The subject of test [12] is Human papillomavirus type 1a E7 protein (residues 1-88). The test can be described thus: HPV1a E7 small-molecule binders, primary screen, biochemical, small-molecule microarray, residues 1-88, 635 nm (AID 1129). Particulars: small-molecule microarray binding, fluorescence 635 nm; higher = more signal.
For test [13], the target named is Focal adhesion kinase 1 (Homo sapiens) (UniProt Q05397). As to the kind of experiment: PTK2 protein binding on printed compound slides – biochemical, small-molecule microarray, 635/667 nm fluorescence, BSA, DTT, primary screen (AID 1130).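 Also: composite of spot emission at 667 nm and signal to noise over triplicate slides.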 Particulars: 635 nm fluorescence, higher = more signal.
Chain of Focal adhesion kinase 1 (Homo sapiens) (Q05397 whole entry, looked up): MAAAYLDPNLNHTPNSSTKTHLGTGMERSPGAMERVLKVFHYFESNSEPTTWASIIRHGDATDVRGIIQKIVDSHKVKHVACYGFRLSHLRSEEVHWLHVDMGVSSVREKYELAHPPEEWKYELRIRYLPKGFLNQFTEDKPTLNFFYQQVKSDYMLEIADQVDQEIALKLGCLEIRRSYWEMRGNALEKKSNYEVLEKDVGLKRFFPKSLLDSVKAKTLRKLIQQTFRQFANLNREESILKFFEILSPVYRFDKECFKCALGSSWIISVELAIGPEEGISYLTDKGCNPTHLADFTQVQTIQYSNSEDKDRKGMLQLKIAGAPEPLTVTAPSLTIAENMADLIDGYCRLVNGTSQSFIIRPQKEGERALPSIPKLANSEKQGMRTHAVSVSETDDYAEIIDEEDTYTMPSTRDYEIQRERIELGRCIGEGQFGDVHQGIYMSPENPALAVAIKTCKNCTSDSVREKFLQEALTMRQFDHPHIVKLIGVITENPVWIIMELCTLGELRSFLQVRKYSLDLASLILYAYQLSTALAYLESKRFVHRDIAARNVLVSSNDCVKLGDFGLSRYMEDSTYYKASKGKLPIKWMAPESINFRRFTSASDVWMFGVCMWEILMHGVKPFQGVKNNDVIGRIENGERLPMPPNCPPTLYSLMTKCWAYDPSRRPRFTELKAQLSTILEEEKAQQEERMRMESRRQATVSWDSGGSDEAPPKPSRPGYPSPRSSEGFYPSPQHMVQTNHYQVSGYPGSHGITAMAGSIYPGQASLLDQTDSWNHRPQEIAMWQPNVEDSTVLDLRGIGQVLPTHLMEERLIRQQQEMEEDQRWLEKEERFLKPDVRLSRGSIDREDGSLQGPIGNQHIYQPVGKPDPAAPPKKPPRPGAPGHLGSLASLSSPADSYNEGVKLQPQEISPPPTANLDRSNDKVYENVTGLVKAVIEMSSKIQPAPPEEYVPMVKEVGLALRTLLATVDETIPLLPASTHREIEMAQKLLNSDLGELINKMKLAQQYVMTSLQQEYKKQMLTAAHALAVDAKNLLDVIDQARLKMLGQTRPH
The subject of test [14] is Fibrinogen (Alexa647-labelled). As to the kind of experiment: Alexa647-fibrinogen binding to printed small molecules – biochemical, small-molecule microarray, 635/667 nm fluorescence, artefact control for SMM control-protein annotation, profiling panel (AID 1131).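 Also: z-score merges 667 nm fluorescence with per-spot signal-to-noise over triplicate slides.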 The conditions noted are these: fibrinogen-A647 binding fluorescence, higher = more signal.
Test [15] deals with Follistatin (Homo sapiens) (UniProt P19883). As to the kind of experiment: FST protein binding to printed compounds – biochemical, small-molecule microarray, 635/667 nm fluorescence, primary screen (AID 1132). The conditions noted are these: 635 nm fluorescence, higher = more signal.
Chain of Follistatin (Homo sapiens) (P19883 whole entry, looked up): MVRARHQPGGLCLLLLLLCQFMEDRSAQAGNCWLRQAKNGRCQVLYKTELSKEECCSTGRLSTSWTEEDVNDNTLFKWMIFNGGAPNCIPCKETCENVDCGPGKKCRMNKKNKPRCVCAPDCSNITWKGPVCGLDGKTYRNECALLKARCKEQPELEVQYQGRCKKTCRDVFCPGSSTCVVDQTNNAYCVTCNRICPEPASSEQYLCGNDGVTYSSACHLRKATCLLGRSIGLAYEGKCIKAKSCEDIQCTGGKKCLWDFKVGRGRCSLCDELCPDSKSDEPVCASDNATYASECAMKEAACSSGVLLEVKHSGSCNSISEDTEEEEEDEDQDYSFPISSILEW
Test [16] addresses Fibroblast growth factor 2 (Homo sapiens) (UniProt P09038). As to the kind of experiment: basic fibroblast growth factor binding to printed compounds – biochemical, small-molecule microarray, 635/667 nm fluorescence, primary screen (AID 1133). The conditions noted are these: FGF2, fluorescence 635/667, higher = more signal.
Test [17] is described as follows: JC-1 mitochondrial potential readout, lung cancer cells – cell-based, A549, JC-1 fluorescence, basal, 24 h, 100 nL, profiling panel (AID 1138).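 Also: A549 lung adenocarcinoma cells under basal conditions with no added stimulus; test concentration not given here.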 The conditions noted are these: higher = more signal.
Test [18] deals with Lefty1. As to the kind of experiment: Lefty1 protein binding to printed compounds – biochemical, small-molecule microarray, 635/667 nm fluorescence, primary screen (AID 1139). The conditions noted are these: fluorescence 635/667, higher = more signal.
The subject of test [19] is wheat germ agglutinin (Triticum aestivum), Alexa647-labelled. As to the kind of experiment: Alexa647-WGA lectin binding to printed small molecules – biochemical, small-molecule microarray, 635/667 nm fluorescence, artefact control for SMM control-protein annotation, profiling panel (AID 1140).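 Also: score merges 667 nm feature emission with signal to noise over triplicate slides.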 Particulars: WGA-A647 binding, 635 nm fluorescence, higher = more signal.
In test [20] the target is Luciferin 4-monooxygenase (Photinus pyralis) (UniProt P08659). As to the kind of experiment: inhibition of purified Photinus pyralis luciferase – biochemical, luminescence, purified enzyme, 2006 set, primary screen (AID 1141).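 Also: cell-free assay with purified firefly luciferase at 100 ng per well in PBS; test concentration not given here.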 Particulars: purified firefly luciferase, SteadyGlo luminescence, 30 min; higher = more signal, called active from +8 up or from −8 down.
Chain of Luciferin 4-monooxygenase (Photinus pyralis) (P08659 whole entry, looked up): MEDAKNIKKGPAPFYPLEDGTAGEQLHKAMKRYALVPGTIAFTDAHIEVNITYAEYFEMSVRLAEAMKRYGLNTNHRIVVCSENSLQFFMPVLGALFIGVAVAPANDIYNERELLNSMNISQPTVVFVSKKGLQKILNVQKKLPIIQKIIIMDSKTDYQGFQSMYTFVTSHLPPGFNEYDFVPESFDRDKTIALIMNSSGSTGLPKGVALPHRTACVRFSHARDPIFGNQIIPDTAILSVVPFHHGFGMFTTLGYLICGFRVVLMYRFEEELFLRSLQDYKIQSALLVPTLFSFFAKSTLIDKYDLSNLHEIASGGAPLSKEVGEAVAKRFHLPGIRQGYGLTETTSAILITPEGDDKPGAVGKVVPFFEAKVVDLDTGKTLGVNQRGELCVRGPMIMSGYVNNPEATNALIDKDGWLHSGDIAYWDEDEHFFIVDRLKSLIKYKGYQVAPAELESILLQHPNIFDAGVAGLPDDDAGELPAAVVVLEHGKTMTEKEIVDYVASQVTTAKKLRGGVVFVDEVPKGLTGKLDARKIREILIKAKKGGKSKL

Molecules are shown by their SMILES. Calls of active or inactive are those of the source.

Chain of Fibroblast growth factor 2 (Homo sapiens) (P09038 whole entry, looked up): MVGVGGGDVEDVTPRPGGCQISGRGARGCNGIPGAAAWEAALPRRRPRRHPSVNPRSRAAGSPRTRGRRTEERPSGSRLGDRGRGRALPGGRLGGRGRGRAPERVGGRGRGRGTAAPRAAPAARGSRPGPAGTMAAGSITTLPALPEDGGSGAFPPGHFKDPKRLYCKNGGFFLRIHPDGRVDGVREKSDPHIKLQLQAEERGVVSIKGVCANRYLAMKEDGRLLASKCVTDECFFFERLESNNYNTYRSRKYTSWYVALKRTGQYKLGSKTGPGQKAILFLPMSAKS

With `Cc1ccc(S[C@]2(C(=O)NC3CC3)CC(=O)N(Cc3ccccc3C(F)(F)F)[C@@H]2c2ccc(CO)cc2I)cc1`, the composite z-score in test [1] is -1.2; in test [3] it was -0.0311; in test [4] it was -0.0708; in test [5], 0.653; in test [6] it was 0.898; in test [7] it was 0.417. The composite z-score was 0.547 in [8]; -0.229 in [9]; -0.387 in [10]; -1.01 in [11]; 0.303 in test [12]; -0.0823 in test [13]. Moreover, the composite z-score in test [14] is -0.763; in test [15], 1.25; in test [16] it was 0.0123; in test [18], -0.258; in test [19], 0.74. The composite Z-score in test [2] was -0.275 (inactive). Moreover, the values for the z-score in [17] and in [20] were 1.57 and -1.15 (inactive), respectively.

On to `C=CC[C@@]1(C(=O)NCc2ccccc2)N=C(c2ccc(OCCCO)cc2)O[C@@H]1c1ccccc1`, for which the composite z-score was 0.864 in test [1]; 0.0762 in [3]; -0.061 in test [4]; 0.493 in test [5]; 2.56 in test [6]; 0.268 in [7]. For the same compound, the composite z-score is 0.966 in [8]; -0.353 in test [9]; 0.454 in test [10]; 1.11 in [11]; 1.16 in test [12]; 0.997 in [13]. For the same compound, the composite z-score in [14] is -0.017; in [15], -0.646; in [16], -1.1; in test [18] it was -0.865; in test [19] it was 0.539. Besides, the composite Z-score in [2] was 0.118 (inactive). Moreover, the z-score is 0.215 in test [17] and -1.05 (inactive) in test [20].

As for `CC(C)C(=C=CC[C@@H](O)c1ccc(CO)o1)CCO`, the composite z-score in [1] is -0.596; in test [3] it was -0.0984; in test [4] it was -0.11; in test [5] it was 0.795; in [6], 0.57; in test [7] it was -0.0333. Moreover, the composite z-score in test [8] is 0.541; in [9] it was 0.107; in [10], 0.349; in [11], 0.635; in test [12], -0.356; in test [13], -0.7. Also, the composite z-score was determined as 0.401 in [14]; 0.987 in test [15]; 1.05 in test [16]; 0.759 in test [18]; 0.308 in test [19]. In [2], the composite Z-score was 1.71 (inactive). Also, the figures for the z-score in test [17] and in test [20] were 1.86 and -2.15 (inactive), respectively.

Turning to `COCCCNC(=O)[C@@]1(Cc2ccccc2CN=[N+]=[N-])COC(c2ccc(OCCCO)cc2)=N1`, the composite z-score is 0.922 in [1]; 0.248 in test [3]; 0.0261 in test [4]; 0.673 in test [5]; 2.83 in [6]; 0.413 in test [7]. Besides, the composite z-score in test [8] was 1.3; in test [9], -2.16; in test [10], 1.13; in [11] it was 2.69; in test [12] it was 1.21; in [13] it was 0.759. Further, the composite z-score in test [14] was 0.479; in [15], 0.186; in [16], -0.742; in [18], -0.713; in test [19], 1.03. Also, the composite Z-score in test [2] was 0.536 (inactive). Further, the z-score is 1.79 in [17] and -1.59 (inactive) in test [20].

On to `COCCOC(=O)N1C(=O)[C@@]2(c3ccccc31)[C@H](C(=O)Nc1nc3ccccc3s1)[C@H]1C(=O)O[C@H](c3ccccc3)[C@H](c3ccccc3)N1[C@@H]2c1ccc(O)cc1`, for which the composite z-score in test [1] was 0.794; in [3], 0.288; in test [4] it was -0.0551; in test [5] it was 0.435; in test [6], 0.903; in test [7], 0.418. Besides, the composite z-score in [8] came to 1.3; in test [9], 0.318; in test [10], 1.21; in test [11], 1.68; in test [12], 1.2; in test [13] it was 0.261. Further, the composite z-score in [14] amounted to 0.976; in test [15], 1.32; in test [16] it was 1.06; in test [18] it was 0.983; in test [19], 1.16. Further, the composite Z-score in [2] was -0.706 (inactive). The z-score in [17] is -2.31; in test [20], -2.88 (inactive).

With `C=CCOC(=O)[C@H]1[C@@H]2C(=O)O[C@@H](c3ccccc3)[C@@H](c3ccccc3)N2[C@@H](c2ccc(OCCOC(=O)[C@H]3C[C@H]4C(=O)N5CCC[C@H]5C(=O)N4[C@H]3c3cccc(OCCO)c3)cc2)[C@]12C(=O)Nc1ccccc12`, the composite z-score is -0.592 in test [1]; -0.0647 in [3]; -0.0424 in [4]; 0.466 in test [5]; 2.31 in test [6]; -0.103 in test [7]. In addition, the composite z-score turned out to be 1.31 in test [8]; 1.37 in [9]; 0.96 in test [10]; 1.34 in test [11]; 1.16 in [12]; 0.903 in [13]. Moreover, the composite z-score in test [14] was determined as 0.47; in test [15], 1.34; in [16] it was 1.57; in [18], 0.628; in [19], 0.828. In addition, the composite Z-score in test [2] was 1.51 (inactive). Moreover, the values for the z-score in test [17] and in test [20] were -0.851 and -1.23 (inactive), respectively.
